Source: PubChem BioAssay AID1159580 (chemical genetic matrix, 2015)
“And” between values parts separate entries of the source, which are not always exact repeats. Equal entries are not always repeated. The whole screen tested about 5,500 compounds, of which about 2,000 (36%) were called active. Not shown: some 18% with an inconclusive outcome. Rule as the data show it: active = normalized growth mostly below about 0.91 (no sharp cut-off); inconclusive = no clear call, values can overlap the other calls; inactive = mostly above about 0.92. The list shows a part of the results.

Test: chemical genetic growth profiling, strain panel (AID 1159580);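 also: tested at 20 µM; growth read once vehicle control cultures reached saturation at 30 °C; 1 = growth at the plate median or of vehicle wells; lower values mean less growth of the strain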
Details: S. cerevisiae deletion strains, growth OD
[1] = locus YAR019C, strain CDC15, stronger effect = lower value
[2] = locus YBL105C, strain PKC1, stronger effect = lower value
[3] = locus YBR135W, strain CKS1, stronger effect = lower value
[4] = locus YBR136W, strain MEC1, stronger effect = lower value
[5] = locus YBR160W, strain CDC28, stronger effect = lower value
[6] = locus YDL017W, strain CDC7, stronger effect = lower value
[7] = locus YDL028C, strain MPS1, stronger effect = lower value
[8] = locus YDL101C, strain DUN1, stronger effect = lower value
[9] = locus YDL108W, strain KIN28, stronger effect = lower value
[10] = locus YDL132W, strain cdc53, stronger effect = lower value
[11] = locus YDL214C, strain PRR2, stronger effect = lower value
[12] = locus YDR052C, strain DBF4, stronger effect = lower value
[13] = locus YDR054C, strain cdc34, stronger effect = lower value
[14] = locus YDR226W, strain ADK1, stronger effect = lower value
[15] = locus YDR477W, strain SNF1, stronger effect = lower value
[16] = locus YER123W, strain YCK3, stronger effect = lower value
[17] = locus YER133W, strain GLC7, stronger effect = lower value
[18] = locus YFL009W, strain cdc4, stronger effect = lower value
[19] = locus YFL029C, strain CAK1, stronger effect = lower value
[20] = locus YFR003C, strain YPI1, stronger effect = lower value
[21] = locus YFR019W, strain FAB1, stronger effect = lower value
[22] = locus YFR028C, strain CDC14, stronger effect = lower value
[23] = locus YGR040W, strain KSS1, stronger effect = lower value
[24] = locus YGR052W, strain FMP48, stronger effect = lower value
[25] = locus YGR092W, strain DBF2, stronger effect = lower value
[26] = locus YHR030C, strain SLT2, stronger effect = lower value
[27] = locus YHR079C, strain IRE1, stronger effect = lower value
[28] = locus YHR082C, strain KSP1, stronger effect = lower value
[29] = locus YHR205W, strain SCH9, stronger effect = lower value
[30] = locus YIL147C, strain SLN1, stronger effect = lower value
[31] = locus YJL095W, strain BCK1, stronger effect = lower value
[32] = locus YJL128C, strain PBS2, stronger effect = lower value
[33] = locus YJL157C, strain FAR1, stronger effect = lower value
[34] = locus YJR016C, strain ILV3, stronger effect = lower value
[35] = locus YJR066W, strain TOR1 (second series), stronger effect = lower value
[36] = locus YJR066W, strain TOR1, stronger effect = lower value
[37] = locus YKL048C, strain ELM1, stronger effect = lower value
[38] = locus YKL067W, strain YNK1, stronger effect = lower value
[39] = locus YKL101W, strain HSL1, stronger effect = lower value
[40] = locus YKL193C, strain SDS22, stronger effect = lower value
[41] = locus YKL203C, strain TOR2, stronger effect = lower value
[42] = locus YLR113W, strain HOG1, stronger effect = lower value
[43] = locus YLR133W, strain CKI1, stronger effect = lower value
[44] = locus YLR403W, strain SFP1, stronger effect = lower value
[45] = locus YML070W, strain DAK1, stronger effect = lower value
[46] = locus YMR001C, strain CDC5, stronger effect = lower value
[47] = locus YMR205C, strain PFK2 (second series), stronger effect = lower value
[48] = locus YMR277W, strain FCP1, stronger effect = lower value
[49] = locus YNL006W, strain LST8, stronger effect = lower value
[50] = locus YNL020C, strain ARK1, stronger effect = lower value
[51] = locus YNL161W, strain CBK1, stronger effect = lower value
[52] = locus YNL183C, strain NPR1, stronger effect = lower value
[53] = locus YNL207W, strain RIO2, stronger effect = lower value
[54] = locus YNL222W, strain SSU72, stronger effect = lower value
[55] = locus YNL307C, strain MCK1 (second series), stronger effect = lower value
[56] = locus YOL078W, strain AVO1, stronger effect = lower value
[57] = locus YOL136C, strain PFK27, stronger effect = lower value
[58] = locus YOR061W, strain CKA2, stronger effect = lower value
[59] = locus YOR119C, strain RIO1, stronger effect = lower value
[60] = locus YOR231W, strain MKK1, stronger effect = lower value
[61] = locus YOR329C, strain SCD5, stronger effect = lower value
[62] = locus YPL031C, strain PHO85, stronger effect = lower value
[63] = locus YPL153C, strain RAD53, stronger effect = lower value
[64] = locus YPL204W, strain HRR25, stronger effect = lower value
[65] = locus YPL209C, strain IPL1, stronger effect = lower value
[66] = locus YPL256C, strain CLN2, stronger effect = lower value
[67] = locus YPR025C, strain CCL1, stronger effect = lower value
[68] = locus YPR106W, strain ISR1, stronger effect = lower value
[69] = locus YPR111W, strain DBF20, stronger effect = lower value
[70] = strain NNK1, stronger effect = lower value
[71] = strain TSCII, stronger effect = lower value

Measured: normalized growth

O=C(NCCSCc1ccco1)Nc1cc(Cl)cc(Cl)c1
active: locus YAL013W, strain DEP1, stronger effect = lower value 0.915 | locus YDL134C, strain PPH21, stronger effect = lower value 0.724 | locus YLR039C, strain RIC1, stronger effect = lower value 0.769 | [42] 0.842 | locus YLR262C, strain YPT6, stronger effect = lower value 0.759 | [66] 0.818
inactive: [1] 0.958 | [2] 0.96 | [3] 0.954 | [4] 0.963 | [5] 0.957 | locus YBR229C, strain ROT2, stronger effect = lower value 0.976 | [6] 0.956 | [7] 0.966 | [8] 0.97 and 0.977 | [9] 0.958 | [10] 0.949 | [11] 0.894 | [12] 0.972 | [13] 0.942 | locus YDR150W, strain NUM1, stronger effect = lower value 0.908 | [14] 0.965 | [15] 0.885 | locus YEL061C, strain CIN8, stronger effect = lower value 0.984 | [16] 0.842 | [17] 0.895 | [18] 0.956 | [19] 0.951 | [20] 0.962 | [21] 0.897 | [22] 0.956 | [23] 0.893 | [24] 0.967 | locus YGR078C, strain PAC10, stronger effect = lower value 0.957 | [25] 0.914 | [27] 0.853 | [28] 0.866 | locus YHR087W, strain rtc3, stronger effect = lower value 0.966 | [29] 0.86 | [30] 0.955 | [31] 0.815 | [32] 0.928 | [33] 0.893 | [34] 0.96 | locus YJR043C, strain POL32, stronger effect = lower value 0.932 | [35] 0.946 | [36] 0.824 | locus YJR075W, strain HOC1, stronger effect = lower value 0.958 | [37] 0.934 | [38] 0.898 | [39] 0.911 | [40] 0.942 | [41] 0.916 | locus YLR058C, strain SHM2 (second series), stronger effect = lower value 0.953 | locus YLR085C, strain ARP6, stronger effect = lower value 0.865 | [43] 0.893 | [44] 0.868 | [45] 0.879 | locus YML094W, strain GIM5, stronger effect = lower value 0.918 | [46] 0.954 | [47] 0.914 | locus YMR219W, strain ESC1, stronger effect = lower value 0.976 | locus YMR263W, strain SAP30, stronger effect = lower value 0.917 | [48] 0.952 | [49] 0.951 | [50] 0.879 | locus YNL153C, strain GIM3, stronger effect = lower value 0.97 | [51] 0.96 | [52] 0.845 | [53] 0.943 | [54] 0.953 | locus YNL298W, strain CLA4 (second series), stronger effect = lower value 0.879 | [55] 0.888 | locus YNL322C, strain KRE1, stronger effect = lower value 0.96 | locus YNR030W, strain Alg12, stronger effect = lower value 0.897 | [56] 0.948 | [57] 0.853 | [58] 0.9 | [59] 0.954 | [60] 0.863 | [61] 0.956 | [62] 0.872 | locus YPL055C, strain LGE1, stronger effect = lower value 0.858 | [63] 0.894 | [64] 0.867 | [65] 0.958 | locus YPL241C, strain CIN2, stronger effect = lower value 0.937 | [67] 0.952 | [68] 0.959 | [69] 0.957 | locus YPR135W, strain CTF4, stronger effect = lower value 0.841 | [70] 0.952 | [71] 0.954
0.822 (inactive) and 0.683 (active): [26]

O=C(NCCSCc1cccc(C(F)(F)F)c1)c1ccc(Cl)cc1
inactive: [1] 0.968 | [2] 0.965 | [3] 0.953 | [4] 0.979 | [5] 0.964 | [6] 0.971 | [7] 0.947 | [8] 0.975 | [9] 0.961 | [10] 0.96 | [11] 0.891 | [12] 0.982 | [13] 0.955 | [14] 0.973 | [15] 0.894 | [16] 0.851 | [17] 0.916 | [18] 0.961 | [19] 0.965 | [20] 0.964 | [21] 0.964 | [22] 0.965 | [23] 0.905 | [24] 0.826 | [25] 0.733 | [27] 0.72 | [28] 0.871 | [29] 0.738 | [30] 0.97 | [31] 0.743 | [32] 0.887 | [33] 0.918 | [34] 0.959 | [35] 0.897 | [36] 0.769 | [37] 0.963 | [38] 0.864 | [39] 0.917 | [40] 0.962 | [41] 0.988 | [43] 0.902 | [44] 0.896 | [45] 0.903 | [46] 0.963 | [47] 0.885 | [48] 0.951 | [49] 0.967 | [50] 0.896 | [51] 0.973 | [52] 0.819 | [53] 0.969 | [54] 0.965 | [55] 0.86 | [56] 0.963 | [57] 0.896 | [58] 0.849 | [59] 0.916 | [60] 0.764 | [61] 0.965 | [62] 0.892 | [63] 0.892 | [64] 0.886 | [65] 0.968 | [67] 0.957 | [68] 0.947 | [69] 0.93 | [70] 0.954 | [71] 0.959
active: [26] 0.614 | [42] 0.736 | [66] 0.797
